Screening data (PubChem)
In the library only some 3.4% were active in any assay of this set; here they are far more common.
JMJD2E inh = blocks human JMJD2E demethylase activity. Potency, µM (top dose mostly 57.1 µM), without a hit: at the highest dose activity change, negative = inhibition, hits mostly inhibitors. B2RXH2. AID 2147. JMJD2E catalytic domain, FDH-coupled NADH fluorescence (FDH is formaldehyde dehydrogenase). actives 1.6% (n = 230,000); active means well fitted inhibition curve with a large enough effect, not every such curve was filed as active; inconclusive means small, poorly fitted or top-dose-only effect, or another doubt; inactive means no such curve, though single readings can be large or run the other way;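 further: 0% = wells with enzyme and -100% = buffer wells without enzyme; nearly all actives have a fitted effect of over 50% in size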
Tau fluor counter = counter-screen for tau fibril formation inhibitors; tau K18 P301L Alexa594 fluorescence, heparin fibrillization; Potency, µM (doses to about 57.7 µM), for the others: top-dose activity change, negative = decrease; actives 0.93% (n = 280,000); further: nearly all actives have a fitted effect of over 55% in size
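Human tau K18 P301L (15 uM unlabeled, 0.24 uM Alexa 594-labeled) in 100 mM sodium acetate pH 7 with 20 uM heparin, 6 hr at 37 C. ThT 30 uM added, 1 hr ambient; Alexa 594 FP and total fluorescence read at 555/632 nm.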
GoLoco inh red = inhibitors of human Gai1-RGS12 GoLoco interaction (red fluorophore). P63096. Gai1:RGS12 GoLoco peptide FP, rhodamine, 10 min. Potency, µM (titrated, usually from 61.6 µM), without a hit: top-dose activity, negative = inhibition, actives largely listed as inhibitors. actives 0.44% (n = 230,000); active means well fitted inhibition curve with a large enough effect, not every such curve was filed as active; inactive means no such curve, though single readings can be large or run the other way; further: nearly all actives have a fitted effect of over 30% in size
Target sequence (P63096 whole entry, looked up): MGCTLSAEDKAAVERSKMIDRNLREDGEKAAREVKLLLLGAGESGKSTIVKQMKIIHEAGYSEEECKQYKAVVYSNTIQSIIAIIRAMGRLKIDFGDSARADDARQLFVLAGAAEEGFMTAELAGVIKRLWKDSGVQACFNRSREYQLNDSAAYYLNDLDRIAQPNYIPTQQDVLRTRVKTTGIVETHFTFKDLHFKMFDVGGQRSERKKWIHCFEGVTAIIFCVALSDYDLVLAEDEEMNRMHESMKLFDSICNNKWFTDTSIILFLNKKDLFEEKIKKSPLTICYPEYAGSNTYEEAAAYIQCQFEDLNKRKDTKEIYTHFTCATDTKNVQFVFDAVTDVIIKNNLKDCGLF
Tau fibril ThT = blocks human tau fibril formation measured by thioflavin T. P10636. recombinant tau K18 P301L (four-repeat tau fragment), heparin-induced fibrillization, ThT fluorescence. Potency, µM (highest dose often 57.4 µM), for inactives: top-dose activity, negative = inhibition, most hits filed as inhibitors. actives 2.1% (n = 270,000). AID 1460; further: nearly all actives have a fitted effect of over 55% in size
Target sequence (P10636 561-689 P618L limits assumed): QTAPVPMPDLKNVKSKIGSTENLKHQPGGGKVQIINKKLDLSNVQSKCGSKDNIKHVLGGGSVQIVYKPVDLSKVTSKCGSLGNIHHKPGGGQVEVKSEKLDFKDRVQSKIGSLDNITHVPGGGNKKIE
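Heparin-induced fibrillization of the P301L-mutant K18 repeat-domain fragment of human tau was followed by ThT binding in quantitative high-throughput format.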
Tau FP inhib = inhibitors of human tau fibril formation; P10636; K18 P301L tau heparin fibrillization, Alexa594 FP, 6 h; Potency, µM (series often up to 57.7 µM), for the others: at the highest dose activity, negative = inhibition, usual class: inhibitors; actives 0.39% (n = 280,000); further: nearly all actives have a fitted effect of over 55% in size
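Human K18 P301L fragment (15 uM unlabeled plus 0.24 uM Alexa 594-labeled) in 100 mM sodium acetate pH 7 with compound, aggregation induced by 20 uM heparin for 6 hr at 37 C. ThT (30 uM) added for 1 hr, then Alexa 594 FP read.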
Starred values were filed as active, the others as inactive; ! = not confirmed by another sample; [ ] = remark or other dose. Unless noted, the call rests on the fitted dose curve; in most records, active means well fitted curve in the direction sought with a large enough effect; inconclusive means small, poorly fitted or top-dose-only effect, or another doubt; inactive means no such curve, though single readings can be large; an effect the other way counts as inactive or inconclusive. Unless noted, on the % scale 0 is the no-effect control and ±100 the full control effect; potency means the concentration at half of the fitted maximal effect.

Cc1[nH][nH]c(=O)c1C(c1c(C)[nH][nH]c1=O)c1cn(Cc2ccccc2Cl)c2ccccc12 was read as JMJD2E inh inconclusive, Tau fluor counter -18%, GoLoco inh red -4%, Tau fibril ThT 11µM* and Tau FP inhib inconclusive.
Screening Cn1cccc1/C=N/NC(=O)C(O)c1ccccc1 (centres undefined) returned JMJD2E inh 25µM*, Tau fluor counter 14%[11.6 µM], GoLoco inh red -3% and Tau FP inhib 5%[11.6 µM].
`COc1cccc(N=Nc2c(N)[nH][nH]c2=O)c1` gave JMJD2E inh 6%, Tau fluor counter -29%, GoLoco inh red 8%, Tau fibril ThT inconclusive and Tau FP inhib 2%.
`S=C(c1ccc(-c2ccc(Cl)c(Cl)c2)o1)N1CCOCC1` gave JMJD2E inh -7%, Tau fluor counter -25%, GoLoco inh red 32%, Tau fibril ThT 10µM* and Tau FP inhib -3%.
CCOC(=O)c1ccc(NC(=O)CC2Nc3cccc4cccc(c34)NC2=O)cc1 (centres undefined) was read as Tau fluor counter 8.9µM*[quencher], Tau fibril ThT 13µM* and Tau FP inhib inconclusive.
`CCCCNS(=O)(=O)c1ccc2nc(SCC(=O)Nc3cccc(F)c3)[nH]c2c1` gave JMJD2E inh 8%, Tau fluor counter -29%, GoLoco inh red 8%, Tau fibril ThT -7% and Tau FP inhib -13%.
For CCOC(=O)c1cnc2ccc(Cl)cc2c1Nc1ccc(N2CCOCC2)cc1 the results were Tau fluor counter inconclusive, Tau fibril ThT 16µM* and Tau FP inhib -12%.
Screening O=C(CS(=O)(=O)c1cccc2nsnc12)NCc1ccc(Cl)cc1 returned Tau fluor counter -1%, Tau fibril ThT 1% and Tau FP inhib 1%.
For Cc1ccc(NC(=O)CN2C(=O)COc3ccc(S(=O)(=O)N4CCCCCC4)cc32)c(C)c1 the results were Tau fluor counter 3%, Tau fibril ThT 10% and Tau FP inhib 0%.
For Cc1ccc(CNC(=O)Nc2cn(CC(C)C)c(=O)c3ccccc23)cc1 the results were Tau fluor counter -18%, Tau fibril ThT -10% and Tau FP inhib 3%.
Screening CCOC(=O)Cc1csc(NC(=O)c2ccc(Br)o2)n1 returned JMJD2E inh 0%, Tau fluor counter -4%, GoLoco inh red 5%, Tau fibril ThT -19% and Tau FP inhib 1%.
O=C(O)/C=C/c1ccc(O)c(O)c1 was read as JMJD2E inh 0.56µM*!, Tau fluor counter -21%, GoLoco inh red -8%, Tau fibril ThT inconclusive and Tau FP inhib -10%.
For CN1CCc2nc(SCC(=O)Nc3cccc(F)c3)c(C#N)c(-c3cccs3)c2C1 the results were JMJD2E inh inconclusive, Tau fluor counter 16µM*[quencher], GoLoco inh red 2%, Tau fibril ThT 14µM* and Tau FP inhib -13%.
Screening COc1ccc(Cl)cc1NC(=O)CCN1C(=O)c2ccccc2Sc2ncccc21 returned Tau fluor counter -9%, Tau fibril ThT -1% and Tau FP inhib -3%.
For O=C(Nc1ccccc1)N1CCN(c2ccccn2)CC1 the results were JMJD2E inh inconclusive, Tau fluor counter -13%, GoLoco inh red 21%, Tau fibril ThT -16% and Tau FP inhib -8%.
Screening CC(=O)N1CCc2c(sc3c2c(=O)n(Cc2ccccc2)c(=O)n3Cc2cccc(Cl)c2)C1 returned Tau fluor counter -1%, Tau fibril ThT -6% and Tau FP inhib 5%.
`Cc1cc(C(c2ccc(C)o2)c2ccc(C)o2)c(O)c([N+](=O)[O-])c1` gave JMJD2E inh -21%, Tau fluor counter -26%, GoLoco inh red -10%, Tau fibril ThT inconclusive and Tau FP inhib -6%.
For COc1ccc2c(c1)c1c(c(=O)n(-c3ccc(C)cc3)c(=O)n1CC(=O)Nc1cc(C)ccc1C)n2C the results were Tau fluor counter 1%, Tau fibril ThT 8% and Tau FP inhib -5%.
CN1CCN(C(=O)Cn2c(-c3cccs3)cc3ccccc32)CC1 was read as Tau fluor counter -8%, Tau fibril ThT -4% and Tau FP inhib -2%.
`CCc1ccc(NC(=O)NCCc2c(C)nn(C)c2C)cc1` gave Tau fluor counter 0%, Tau fibril ThT -7% and Tau FP inhib 5%.
`CN1/C(=C\C(=O)Nc2ccc(Cl)cc2)C(C)(C)c2ccccc21` gave JMJD2E inh -13%, Tau fluor counter 13µM*[quencher], GoLoco inh red 23%, Tau fibril ThT inconclusive and Tau FP inhib 10%.
`Cc1ccc(O)c(NC2=C(Cl)C(=O)N(Cc3ccccc3)C2=O)c1` gave JMJD2E inh 22µM*, Tau fluor counter inconclusive, GoLoco inh red 0%, Tau fibril ThT 13µM* and Tau FP inhib inconclusive.
Fc1cccc(NC(=S)Nc2cccnc2)c1 was read as JMJD2E inh inconclusive, Tau fluor counter -2%, GoLoco inh red 10%, Tau fibril ThT -2% and Tau FP inhib 0%.
Screening CCn1c(CSc2nnc(-c3cccnc3)n2-c2ccccc2C)nc2cc(C(=O)O)ccc21 returned JMJD2E inh inconclusive, Tau fluor counter 14%, GoLoco inh red 3.2µM*, Tau fibril ThT inconclusive and Tau FP inhib inconclusive.
Screening Oc1sc(C=Nc2ccccc2)c2ccccc12 returned JMJD2E inh -23%, Tau fluor counter 14µM*[quencher], GoLoco inh red -4%, Tau fibril ThT inconclusive and Tau FP inhib -7%.
`CC(=O)Oc1cc(-c2coc3cc(OC(C)=O)c(OC(C)=O)c(OC(C)=O)c3c2=O)cc(OC(C)=O)c1OC(C)=O` gave JMJD2E inh 3.2µM*, Tau fluor counter inconclusive, GoLoco inh red -24%, Tau fibril ThT 3.5µM* and Tau FP inhib 8.9µM*.
`CCOC(=O)c1ccccc1NC(=O)COc1ccccc1-c1nnc(-c2ccccc2)o1` gave Tau fluor counter -17%, Tau fibril ThT -14% and Tau FP inhib 6%.
`O=C(Nc1ccc2[nH]c(=S)sc2c1)Nc1ccccc1F` gave JMJD2E inh -6%, Tau fluor counter 11µM*[quencher], GoLoco inh red 8%, Tau fibril ThT 11µM* and Tau FP inhib -6%.
Screening CC1(C)CC(=O)C2=C(C1)N(c1cccnc1)C(N)=C(C#N)C2c1cccs1 (centres undefined) returned JMJD2E inh -3%, Tau fluor counter -20%, GoLoco inh red 29%, Tau fibril ThT 20µM* and Tau FP inhib inconclusive.
CC1=CC(=Nc2c(C)n(C)n(-c3ccccc3)c2=O)C=CC1=O was read as JMJD2E inh 1.8µM*, Tau fluor counter inconclusive, GoLoco inh red -9%, Tau fibril ThT 3.2µM* and Tau FP inhib 10µM*.
